# Inconclusive results are not listed. Entries that show only a call come without a potency. The source made the active and inactive calls. Unless noted, calls come from the whole dose curve; as a rule, active = well fitted curve in the direction sought with a large enough effect; inconclusive = small, poorly fitted or top-dose-only effect, or another doubt; inactive = no such curve, though single readings can be large; an effect the other way counts as inactive or inconclusive.
# What was measured:
# [1] = biological target: Pyruvate kinase PKM (Homo sapiens) (UniProt P14618); assay: qHTS Assay for Activators of Human Muscle Pyruvate Kinase (AID 954; active = well fitted curve in the direction sought with a large enough effect, not every such curve was filed as active)
# Pyruvate kinase PKM (Homo sapiens), sequence (P14618 whole entry, looked up): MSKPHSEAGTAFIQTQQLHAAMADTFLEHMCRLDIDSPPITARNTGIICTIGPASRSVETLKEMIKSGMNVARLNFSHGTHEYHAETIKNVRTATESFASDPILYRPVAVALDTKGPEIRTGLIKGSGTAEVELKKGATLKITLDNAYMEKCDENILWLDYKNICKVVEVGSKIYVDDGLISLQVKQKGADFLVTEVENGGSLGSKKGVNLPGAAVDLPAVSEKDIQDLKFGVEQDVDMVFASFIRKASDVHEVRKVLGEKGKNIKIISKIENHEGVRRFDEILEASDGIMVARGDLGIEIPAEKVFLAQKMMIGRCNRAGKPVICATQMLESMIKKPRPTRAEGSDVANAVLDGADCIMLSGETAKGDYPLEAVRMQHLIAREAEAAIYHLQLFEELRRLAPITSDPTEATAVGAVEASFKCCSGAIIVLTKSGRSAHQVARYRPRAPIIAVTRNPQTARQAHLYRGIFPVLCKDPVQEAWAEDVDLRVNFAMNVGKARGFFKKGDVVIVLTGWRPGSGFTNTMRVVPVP
# How it was run: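 PKM2, human, >95% pure, 0.1 nM; PEP 0.5 mM (Km), ADP 0.1 mM; 50 mM imidazole pH 7.2, 50 mM KCl, 0.01% Tween 20, 0.05% BSA; 1 h RT; luciferase luminescence readout.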
# [2] = MultiTox-Fluor Cytotoxicity Assay - LYMP1-002 - Live Cells (AID 955);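 note: cells exposed to compound for 16 hours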; note: potency is the fitted concentration of half-maximal effect
# How it was run: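 LYMP1-002 lymphoblastoid cells; 2500 cells/well; 16 hr compound exposure, 37 C; MultiTox-Fluor reagent 60 min RT; live-cell fluorescence Ex/Em=405/510; qHTS concentration-response, Hill-equation AC50; tetraoctylammonium bromide positive control.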
# [3] = MultiTox-Fluor Cytotoxicity Assay - LYMP1-002 - Dead Cells (AID 960); note: nearly all actives have a fitted effect of over 60% in size; note: potency is the fitted concentration of half-maximal effect
# How it was run: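 Readout: fluorescence at 485/520 from cell-impermeant bis-AAF-R110 cleaved by proteases leaking from damaged cells. LYMP1-002 lymphoblastoid line, 16 hr compound treatment at 37 C, concentration-response in qHTS format; Hill-equation AC50 values.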
# [4] = MultiTox-Fluor Cytotoxicity Assay - LYMP1-003 - Dead Cells (AID 961);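 note: cells exposed to compound for 16 h at 37 °C; nearly all actives have a fitted effect of over 70% in size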; note: potency is the fitted concentration of half-maximal effect
# How it was run: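 LYMP1-003 lymphoblastoid, 2500 cells/well, 5 hr settle then 16 hr cpd at 37 C; MultiTox-Fluor reagent 60 min RT; Ex/Em 485/520 dead-cell signal; norm. DMSO = 0%, 15 uM tetraoctylammonium bromide = 100%; Hill AC50.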
# [5] = Cell Viability - LYMP1-003 - Assay at 24 hr (AID 963); note: potency is the fitted concentration of half-maximal effect
# How it was run: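 CellTiter-Glo luminescence (intracellular ATP) read after 24 hr, 37 C compound exposure of 2500 LYMP1-003 human lymphoblastoid cells/well in complete medium; qHTS concentration series; AC50 via standard Hill equation.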
# [6] = Cell Viability - LYMP2-005 (AID 967); note: potency is the fitted concentration of half-maximal effect
# How it was run: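 Luciferase-based ATP quantitation served as the viability measure in human lymphoblastoid LYMP2-005 cells exposed to test compounds for 24 h at 37 C in complete culture medium. Potency (AC50) was obtained by fitting concentration-response curves with the Hill equation.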
# [7] = Cell Viability - LYMP2-009 (AID 968); note: nearly all actives have a fitted effect of over 55% in size; note: potency is the fitted concentration of half-maximal effect
# [8] = Cell Viability - LYMP1-003 - Assay at 40 hr (AID 964); note: nearly all actives have a fitted effect of over 60% in size; note: potency is the fitted concentration of half-maximal effect
# How it was run: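 LYMP1-003 lymphoblastoid cells, 2500/well; 5 hr preincubation, 40 hr compound exposure, 37 C; CellTiter-Glo 30 min RT; luminescence; Hill-fit AC50. Positive control tetraoctylammonium bromide.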
# [9] = Cell Viability - LYMP2-003 (AID 965);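 note: cells exposed to compounds for 24 h before reading; nearly all actives have a fitted effect of over 50% in size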; note: potency is the fitted concentration of half-maximal effect
# How it was run: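 qHTS, human lymphoblastoid line, 2500 cells/well, complete medium. 24 h drug, 37 C. ATP-based luminescent readout; Hill-fit AC50.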
# [10] = Cell Viability - LYMP2-004 (AID 966); note: nearly all actives have a fitted effect of over 65% in size; note: potency is the fitted concentration of half-maximal effect
# How it was run: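 Luminescent ATP read-out (CellTiter-Glo, 30 min RT) after 24 hr compound exposure at 37 C; 2500 lymphoblastoid cells/well, complete medium. Decrease in ATP = cytotoxicity; AC50 from standard Hill model.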
SMILES,outcome [1],Potency [2],Potency [3],Potency [4],Potency [5],Potency [6],Potency [7],Potency [8],Potency [9],Potency [10]
CN(C)c1cc2c(Nc3ccc4c(cnn4Cc4ccccc4)c3)ncnc2cn1,inactive,,,,,,,,,
CCCC(=O)c1cc(O)c(O)cc1O,,inactive,inactive,inactive,inactive,inactive,inactive,,,
O=C1NC(c2cccc([N+](=O)[O-])c2)=CCN1c1ccccc1O,inactive,,,,,,,,,
Nc1cccc2c(N)cccc12,,inactive,inactive,inactive,inactive,inactive,inactive,inactive,inactive,inactive
O=C(Oc1ccccc1)c1ccccc1O,,inactive,inactive,inactive,inactive,inactive,inactive,inactive,inactive,inactive
COc1ccccc1N1CCN(CCN2C(=O)CC3(CCCC3)CC2=O)CC1,inactive,,,,,,,,,
CCCCC(CC)COC(=O)c1ccccc1C(=O)O (centres undefined),,inactive,inactive,inactive,inactive,inactive,inactive,inactive,inactive,inactive
CC(C)N(CCC(=O)c1ccc2ccccc2c1)Cc1ccccc1,inactive,,,,,,,,,
Cc1ccc(O)cc1,,inactive,,inactive,inactive,inactive,inactive,inactive,inactive,inactive
Cn1cnc2c(NCc3ccccc3)nc(NCCO)nc21,inactive,,,,,,,,,
Brc1ccc([C@H]2CN3CCSC3=N2)cc1,inactive,,,,,,,,,
CCCCCCCCCCCCCCCC[n+]1ccccc1,,12.6 µM (active),10 µM (active),,20 µM (active),15.8 µM (active),15.8 µM (active),10 µM (active),31.6 µM (active),
O=[N+]([O-])c1ccc(-c2nc(-c3ccc(F)cc3)c(-c3ccncc3)[nH]2)cc1,inactive,,,,,,,,,
Cc1cc(C(C)(C)C)c(O)c(C(C)(C)C)c1,,inactive,,inactive,inactive,inactive,inactive,inactive,inactive,inactive
Nc1ccc(O)cc1,,25.1 µM (active),31.6 µM (active),50.1 µM (active),50.1 µM (active),25.1 µM (active),31.6 µM (active),39.8 µM (active),25.1 µM (active),25.1 µM (active)
C1=CC2C3C=CC(C3)C2C1 (centres undefined),,inactive,inactive,inactive,inactive,inactive,inactive,inactive,inactive,
Brc1ccccc1-c1ccccc1,,inactive,inactive,inactive,inactive,inactive,inactive,inactive,inactive,inactive
C[N+](C)(C)CCO,inactive,,,,,,,,,
CC(C)(C)c1ccc(O)c(O)c1,,inactive,inactive,,inactive,,39.8 µM (active),25.1 µM (active),50.1 µM (active),
CC(C)(c1ccc(O)cc1)c1ccc(O)cc1,,inactive,inactive,inactive,inactive,inactive,inactive,inactive,inactive,inactive
Nc1c2ccccc2nc2ccccc12,,inactive,7.94 µM (active),15.8 µM (active),25.1 µM (active),,10 µM (active),20 µM (active),25.1 µM (active),12.6 µM (active)
Oc1ccccc1,,inactive,inactive,inactive,inactive,inactive,inactive,inactive,inactive,inactive
NC(N)=NCCCCN=C(N)N,inactive,,,,,,,,,
O=C(NO)c1ccccc1,,inactive,inactive,inactive,inactive,inactive,inactive,inactive,inactive,inactive
OCc1c[nH]c2ccccc12,,inactive,inactive,inactive,inactive,inactive,inactive,inactive,inactive,inactive
CC(=O)OC/C=C(C)/C=C/C=C(C)/C=C/C1=C(C)CCCC1(C)C,,inactive,inactive,inactive,inactive,,,,,
CC(C)C(C)(C)C(C)(C)C(C)(C)S,,inactive,,inactive,inactive,,inactive,inactive,inactive,inactive
COc1cc(C=O)ccc1O,,inactive,inactive,inactive,inactive,inactive,inactive,inactive,inactive,inactive
c1ccc2occc2c1,,inactive,inactive,inactive,inactive,inactive,inactive,inactive,inactive,inactive
O=C(c1ccccc1)c1ccccc1,,inactive,inactive,inactive,inactive,inactive,inactive,inactive,inactive,inactive

# — PubChem BioAssay (NCATS)
